Records with an inconclusive call do not appear. Unmarked numbers belong to inactive results. Calls come from the whole dose curve; as a rule, active = well fitted cell-killing curve with a large enough effect in the repeat runs (not every such curve was filed as active); inconclusive = weak or mixed curves, or effect the other way; inactive = no such curve, though single readings can be large or run the other way.
Test: qHTS assay to identify small molecule antagonists of the farnesoid-X-receptor (FXR) signaling pathway - cell viability counter screen (AID 743221); note: nearly all actives have a fitted effect of over 50% in size
Conditions: FXR-bla HEK293T viability, CellTiter-Glo luminescence, 16 h; series mostly up to 62.6 µM; activity change, negative = cytotoxicity: at the top concentration
From the text: National Center for Advancing Translational Sciences [NCATS]
NIH Chemical Genomics Center [NCGC]
U.S. Environmental Protection Agency [EPA]
National Institutes of Environmental Health Sciences [NIEHS]
National Toxicology Program [NTP]
U.S. Food and Drug Administration [FDA]
The farnesoid-X-receptor (FXR), a nuclear hormone receptor, is highly expressed in liver, intestine, kidney and adrenal cortex. Natural ligands of FXR are the bile acids (Cholic acid, Chenodeoxy cholic acid etc). FXR is an important regulator of diverse metabolic pathways, including the bile acid homeostasis, lipid and glucose metabolisms. FXR regulates the expression of target genes by binding either as a monomer or as a heterodimer with the retinoid X receptor (RXR). Numerous studies have reported that FXR exerts protective function during cholestasis, diabetes, liver regeneration, and cancer. To identify compounds that inhibit FXR signaling, GeneBLAzer FXR-UAS-bla HEK 293T cell line (Invitrogen, Carlsbad, CA) containing a beta-lactamase reporter gene under the control of a UAS response element was used to screen the Tox21 10K compound library. The cytotoxicity of the Tox21 compound library against the FXR-bla cell line was tested in parallel by measuring the cell viability using CellTiter-Glo assay in the same wells.
Tox21 Assay Protocol Summary:
FXR-bla cells were dispensed at 5000 cells/5uL/well in 1536-well black wall/clear bottom plates using a Multidrop Combi (Thermo Fisher Scientific, Waltham, MA) dispenser. After the assay plates were incubated at 37 C and 5% CO2 for 5 h, 23 nL of compounds dissolved in DMSO, positive controls or DMSO only was transferred to the assay plate by a Pintool station (Kalypsys, San Diego, CA), followed by addition of 1 uL Chenodeoxycholic acid (50 uM, final concentration in the wells). The assay plates were incubated at 37C for 16 h. After 1 uL of LiveBLAzerTM B/G FRET substrate was added using a Bioraptr Flying Reagent Dispenser (FRD) workstation (Beckman Coulter, Indianapolis, IN), the plates were incubated at room temperature for 2 h, and fluorescence intensity was measured by an Envision plate reader (PerkinElmer, Shelton, CT). For cell viability readout that measures cytotoxicity, 4uL/well of CellTiter-Glo reagent was added into the assay plates using a Bioraptr FRD. After 30 min incubation at room temperature, the luminescence intensity in the plates was measured using a ViewLux plate reader (PerkinElmer).
% is set by controls: 0 for no effect and ±100 for the full control effect.

SMILES | activity change, negative = cytotoxicity
Cc1cc(C)c(N=Nc2c(O)c(S(=O)(=O)O)cc3cc(S(=O)(=O)O)ccc23)cc1C | 0.502% [at 5.95 µM]
FB(F)F | 3.04% [at 81.1 µM]
CC1=NS(=O)(=O)c2cc(Cl)ccc2N1 | 4.1%
O=[N+]([O-])c1ccc(/C=N\O)o1 | 6.39%
Nc1ccn([C@@H]2O[C@H](CO)[C@@H](O)C2O)c(=O)n1 (stereo not given in full) | -4.52%
Nc1ccccn1 | 13.1%
CN(C)[C@@H]1C(=O)C(C(=O)NCN2CCCC2)=C(O)[C@@]2(O)C(=O)C3=C(O)c4c(O)cccc4[C@@](C)(O)C3C[C@@H]12 (stereo not given in full) | 1.22%
CCCCCCC1CCC(=O)O1 (stereo not given) | 6.89% [at 81.1 µM]
CCCCCCCCCCCCCCCCCCO | -0.0891%
Cc1nc(C2CCCCC2)c(-c2ccc(S(N)(=O)=O)c(F)c2)o1 | 1.32%
Clc1cc(Cl)cc(Cl)c1 | -0.0602%
CCCCCCCC1CCCC1=O (stereo not given) | 3.99%
CNCCO | 1.49%
CCCC(C)C(=O)OCC (stereo not given) | 3.12%
CN(C)CCN(C)CCN(C)C | 10.4%
[O-][n+]1cccc(CO)c1 | 8.94%
c1ccc(CCc2ccccc2)cc1 | 6.86%
C[N+]1(C)CCCC(OC(=O)C(O)(c2ccccc2)c2ccccc2)C1 (stereo not given) | 1.34%
Cc1ccccc1N=C(N)N=C(N)N | 20.4%
CC1CCC(CO)CC1 (stereo not given) | -9.14% [at 81.1 µM]

SMILES | activity change, negative = cytotoxicity
C=C(C)C(=O)OCC(O)CO (stereo not given) | -0.854%
CC(C)(C#N)Nc1nc(Cl)nc(NC2CC2)n1 | -7.35%
CN1C(C)(C)CC(O)CC1(C)C | -15.1%
CCCn1cc[n+](C)c1C | 5.02% [at 81.1 µM]
C[C@H]1C[C@H]2[C@@H]3CCC4=CC(=O)C=C[C@]4(C)[C@H]3C(=O)C[C@]2(C)[C@@]1(O)C(=O)CO | -1.67%
C[C@H]1[C@H](NC(=O)/C(=N/OC(C)(C)C(=O)O)c2csc(N)n2)C(=O)N1S(=O)(=O)O (stereo in doubt) | 0.804%
CC(=O)OCC(=O)[C@@]1(O)[C@H](C)C[C@H]2[C@@H]3CCC4=CC(=O)C=C[C@]4(C)[C@@]3(F)[C@@H](O)C[C@@]21C | 2.91%
Nc1ccn([C@@H]2O[C@H](CO)[C@@H](O)C2(F)F)c(=O)n1 | 3.06%
CC(C#N)(CCC(=O)O)N=NC(C)(C#N)CCC(=O)O (stereo not given) | 1.98%
CCCCCCCCCC[N+](C)(C)[O-] | 0.63%
C=CCOCC(O)CO (stereo not given) | 9.55%
CCCCCCCCCCCCCCC(=O)O | -18.5% [at 81.1 µM]
C=CC(=O)OCCCl | 1.16% [at 81.1 µM]
O=S(=O)(O)c1cccc(S(=O)(=O)O)c1 | -10.6%
CC(C)(C)OC(=O)c1cccc(N)c1 | -10.3% [at 81.1 µM]
O=S(=O)(O)c1cc(O)c(O)c(S(=O)(=O)O)c1 | 21.1%
c1ccc(Cc2ccccc2)cc1 | -0.0285%
CCN1C=CN(C)C1C (stereo not given) | 5.5% [at 81.1 µM]
Cc1c(N)c(=O)n(-c2ccccc2)n1C | 11.8%
CCN(CC#N)c1cccc(C)c1 | 3.17%
